Results from PubChem BioAssay (NCI).
The panel holds about 83,000 compounds, 20% with a hit somewhere; the sample as a whole holds those more often.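 In brief: 96-well plates, 48 h treatment, single concentration, percent growth endpoint.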 Unmarked numbers belong to inactive results. The calls were made as follows: active = growth percent below 10; inactive = the rest.

These compounds were tested on PC-3 prostate (assay: NCI-60 one-dose screen, 48 h (100 = growth as untreated, 0 = no growth, -100 = all killed)). Conditions: 10 µM unless noted.

Row | SMILES | growth [%]
1 | Nc1c(Br)cc2c(c1Br)Cc1cc([N+](=O)[O-])ccc1-2 | 87.9
2 | CCCN(CCSSCCNc1nc(N(C)O)nc(N(C)O)n1)c1nc(N(C)O)nc(N(C)O)n1 | 67.9
3 | COC(=O)c1sccc1-c1cc(O)c(C(=O)Nc2ccccc2)s1 | 90.4
4 | N#Cc1c(-c2ccc(Cl)cc2)nc(NN=Cc2ccc[nH]2)nc1N1CCOCC1 | 46.6
5 | Clc1ccc(-c2nc(C(Cl)Cl)nc3cc(-c4ccccc4)nn23)cc1 | 41.2
6 | C/C(=N\Nc1ccccc1)c1ccc(NC2=CC(=O)c3ccccc3C2=O)cc1 | 40.1
7 | COc1ccc(/C=C(/C(=O)N2CCNCC2)c2cc(OC)c(OC)c(OC)c2)cc1O | 26.8
8 | CCN(CC)CCCC(Cc1ccccc1)Nc1c2ccc(Cl)cc2nc2ccc(OC)cc12 (stereo unspecified) | 44.8
9 | Fc1ccc2[nH]cc(-c3nc(-c4c[nH]c5c(Cl)nccc45)cs3)c2c1 | 31.5
10 | Fc1ccc(/C=C/[C@@H]2C[C@@H](F)CCO2)cc1 | 43.6
11 | Cc1ccccc1N1CCN(C(=S)c2ccccc2)CC1 | 101
12 | N#Cc1ccc(/C=C/c2cn(-c3ccccc3)nc2-c2cccc([N+](=O)[O-])c2)cc1 | 44.3
13 | Cc1[nH]c(C(=O)Nc2ccccc2OC2CCN(CCN3CCOCC3)CC2)c(Cl)c1Cl | 78.3
14 | COc1ccc(C(O)c2cc3c(N)c(C(=O)Nc4cccc5ccccc45)sc3nc2C)cc1 (stereo unspecified) | 14.1
15 | Cc1ccc(C(=O)c2ccc(CC(=O)N/N=C/c3cccc(O)c3O)n2C)cc1 | 59.2
16 | CCC(C)(C)c1ccc(Nc2ccc(Nc3ccc(C(C)(C)CC)cc3)cc2)cc1 | 65.8
17 | O=C(Nc1ccc(Nc2ccncc2)cc1)c1ccc(Nc2ccnc3ccc([N+](=O)[O-])cc23)cc1 | 80.3
18 | CCCCNC(=O)c1ccc2c(c1)nc(-c1ccccc1)n2C1CCCCC1 | 90.9
19 | Cc1ccc(NC(=O)c2cc3ccccc3cc2O)c(C)c1 | 35.9
20 | CCOC(=O)C(CCN(C)C)c1ccccc1 (stereo unspecified) | 86.6
21 | CC(O)Cc1c[nH]c(=O)[nH]c1=O (stereo unspecified) | 126
22 | COCCn1cc(-c2nc(-c3c[nH]c4ncccc34)cs2)c2ccccc21 | 33.2
23 | CC1SC(c2ccccc2O)N(NC(=O)CCC(=O)c2nc3ncccc3[nH]2)C1=O (stereo unspecified) | 92.3
24 | COC12C=C/C(=C(/C(=O)OCCSc3ccnn3C)C(=O)CCCCCCCCC3(OC)C=C/C(=C(/C(=O)OCCSc4ccnn4C)C(=O)CCCCCCCC1)O3)O2 | 15.8
25 | COC1C(O)CC(OC2CC(OC3CC(O[C@@H]4C(=O)c5c(cc6cc(OC7CC(OC8CC(O)C(O)C(C)O8)C(O)C(C)O7)c(C)c(O)c6c5O)CC4[C@H](OC)[C@@H](O)C(C)=O)OC(C)C3O)OC(C)C2O)OC1C (stereo partly specified) | 16.9
26 | CNC(=O)c1cc(Oc2ccc3c(c2)sc2nc(-c4ccc(NC(=O)[C@@H](NC(=O)OC)C(C)C)cc4)cn23)ccn1 | 40.2
